Records with an inconclusive call do not appear. Active and inactive are the calls of the source. Calls come from the whole dose curve; as a rule, active = well fitted inhibition curve with a large enough effect; inconclusive = small, poorly fitted or top-dose-only effect; inactive = flat fitted curve, though single readings scatter.
test system: W2; assay: qHTS profiling for inhibitors of Plasmodium falciparum proliferation (AID 504749); conditions: P. falciparum in erythrocytes, SYBR Green DNA, 72 h; series mostly up to 28.7 µM
Procedure, shortened: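 SYBR Green fluorescence of parasite DNA, read after lysis and overnight dark incubation, measured growth over 72 h in erythrocyte culture at 0.3% parasitemia and 2.5% hematocrit. Data normalised to DMSO and 0.29 uM artemisinin, with plate-drift correction.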
Note: nearly all actives have a fitted effect of over 60% in size.
Potency is the fitted concentration of half-maximal effect.

Compound	Potency
CN(C)CCN(Cc1cccs1)c1ccccn1	1900 nM (active)
CN(C)CCCN1c2ccccc2Sc2ccc(C(F)(F)F)cc21	6750 nM (active)
COc1cc2c(cc1OC)-c1cc(=Nc3c(C)cc(C)cc3C)n(C)c(=O)n1CC2	1900 nM (active)
CSc1ccc(C(=O)c2[nH]c(=O)[nH]c2C)cc1	inactive
C[N+](C)(C)CCCCCCCCCC[N+](C)(C)C	4780 nM (active)
CC[N+](C)(C)c1cccc(O)c1	inactive
CCCCNC(=O)NS(=O)(=O)c1ccc(C)cc1	inactive
CCN(CC)CCOCCOC(=O)C1(c2ccccc2)CCCC1	953 nM (active)
OCCN1CCN(CC/C=C2/c3ccccc3Sc3ccc(C(F)(F)F)cc32)CC1	1900 nM (active)
COCC(=O)O[C@]1(CCN(C)CCCc2nc3ccccc3[nH]2)CCc2cc(F)ccc2[C@@H]1C(C)C	120 nM (active)
CC(C)(C)c1ccc(C(=O)CCCN2CCC(OC(c3ccccc3)c3ccccc3)CC2)cc1	4780 nM (active)
NC1=NCC2c3ccccc3Cc3ccccc3N12 (centres undefined)	inactive
COC(=O)C1=C(C)NC(C)=C(C(=O)OC(C)(C)CN(C)CCC(c2ccccc2)c2ccccc2)C1c1cccc([N+](=O)[O-])c1 (centres undefined)	1200 nM (active)
CN1CCN(CC(=O)N2c3ccccc3C(=O)Nc3cccnc32)CC1	inactive
CCNC(=O)N1CCN(CCCC(c2ccc(F)cc2)c2ccc(F)cc2)CC1	953 nM (active)
CN(C)CC[C@@H](c1ccc(Br)cc1)c1ccccn1	849 nM (active)
Cc1nnc(SCC2=C(C(=O)O)N3C(=O)[C@@H](NC(=O)Cn4cnnn4)[C@H]3SC2)s1	inactive
CCc1cccc(N(C)C(N)=Nc2cccc3ccccc23)c1	757 nM (active)
CN(C)C(=O)Oc1ccc[n+](C)c1	inactive
O=C1NCN(c2ccccc2)C12CCN(CCCC(c1ccc(F)cc1)c1ccc(F)cc1)CC2	2390 nM (active)
Cc1nc2ccccn2c(=O)c1CCN1CCC(C(=O)c2ccc(F)cc2)CC1	6010 nM (active)

test system: HEK293; assay: Cytotoxic Profiling of Annotated Libraries Using Quantitative High-Throughput Screening (AID 1296008); conditions: Five cell lines viability, CellTiter-Glo ATP luminescence, 48-72 h; max response: stronger effect = lower value; for max response: % is set by controls: 0 for no effect and ±100 for the full control effect
Procedure, shortened: (§1)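 Cytotoxicity was measured as CellTiter-Glo ATP luminescence, read after 10 min at room temperature. Compound treatment of the cells lasted 48 or 72 hr at 37 degrees Celsius in a qHTS format.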

Compound	outcome	Potency
C[C@]12CCC(=O)C=C1CC[C@@H]1[C@@H]2C(=O)C[C@@]2(C)[C@H]1CC[C@]2(O)C(=O)CO	inactive	–
CC(C)COCC(CN(Cc1ccccc1)c1ccccc1)N1CCCC1 (centres undefined)	–	18800 nM (active)
CC(C)(C)c1ccc(C(=O)CCCN2CCC(OC(c3ccccc3)c3ccccc3)CC2)cc1	–	8410 nM (active)
COC(=O)C1=C(C)NC(C)=C(C(=O)OC(C)(C)CN(C)CCC(c2ccccc2)c2ccccc2)C1c1cccc([N+](=O)[O-])c1 (centres undefined)	–	10600 nM (active)
Cc1nnc(SCC2=C(C(=O)O)N3C(=O)[C@@H](NC(=O)Cn4cnnn4)[C@H]3SC2)s1	inactive	–
NS(=O)(=O)c1cc2c(cc1Cl)NC(C1CC3C=CC1C3)NS2(=O)=O (centres undefined)	inactive	–
O=C1NCN(c2ccccc2)C12CCN(CCCC(c1ccc(F)cc1)c1ccc(F)cc1)CC2	–	10600 nM (active)

test system: HaCat; assay: as above; conditions: Five cell lines viability, CellTiter-Glo ATP luminescence, 48-72 h; max response: stronger effect = lower value
Procedure, shortened: as §1

Compound	outcome	max response
COc1cc2c(cc1OC)-c1cc(=Nc3c(C)cc(C)cc3C)n(C)c(=O)n1CC2	inactive	–
CCOC(=O)C1=C(C)NC(C)=C(C(=O)OC)C1c1cccc(Cl)c1Cl (centres undefined)	inactive	–
CNCCCN1c2ccccc2CCc2ccccc21	inactive	–
OCCN1CCN(CC/C=C2/c3ccccc3Sc3ccc(C(F)(F)F)cc32)CC1	–	-11.5% (inactive)
NC1=NCC2c3ccccc3Cc3ccccc3N12 (centres undefined)	–	-7.94% (inactive)
CCNC(=O)N1CCN(CCCC(c2ccc(F)cc2)c2ccc(F)cc2)CC1	inactive	–
Cc1nnc(SCC2=C(C(=O)O)N3C(=O)[C@@H](NC(=O)Cn4cnnn4)[C@H]3SC2)s1	inactive	–
CCc1cccc(N(C)C(N)=Nc2cccc3ccccc23)c1	–	-4.04% (inactive)
COCCOC(=O)C1=C(C)NC(C)=C(C(=O)OC(C)C)C1c1cccc([N+](=O)[O-])c1 (centres undefined)	inactive	–
Cc1nc2ccccn2c(=O)c1CCN1CCC(C(=O)c2ccc(F)cc2)CC1	–	-15.4% (inactive)

test system: KB-3-1; assay: as above; conditions: Five cell lines viability, CellTiter-Glo ATP luminescence, 48-72 h; max response: stronger effect = lower value
Procedure, shortened: as §1

Compound	max response
CNCCCN1c2ccccc2CCc2ccccc21	-3.48% (inactive)
CC(C)COCC(CN(Cc1ccccc1)c1ccccc1)N1CCCC1 (centres undefined)	-4.17% (inactive)
CC(C)(C)c1ccc(C(=O)CCCN2CCC(OC(c3ccccc3)c3ccccc3)CC2)cc1	-0.417% (inactive)
NC1=NCC2c3ccccc3Cc3ccccc3N12 (centres undefined)	-4.43% (inactive)
CCNC(=O)N1CCN(CCCC(c2ccc(F)cc2)c2ccc(F)cc2)CC1	-7.16% (inactive)
COCCOC(=O)C1=C(C)NC(C)=C(C(=O)OC(C)C)C1c1cccc([N+](=O)[O-])c1 (centres undefined)	2.4% (inactive)

test system: NIH3T3; assay: as above; conditions: Five cell lines viability, CellTiter-Glo ATP luminescence, 48-72 h; max response: stronger effect = lower value
Procedure, shortened: as §1

Compound	max response	Potency
C[C@]12CCC(=O)C=C1CC[C@@H]1[C@@H]2C(=O)C[C@@]2(C)[C@H]1CC[C@]2(O)C(=O)CO	1.17% (inactive)	–
CC(C)COCC(CN(Cc1ccccc1)c1ccccc1)N1CCCC1 (centres undefined)	–	26600 nM (active)
NC1=NCC2c3ccccc3Cc3ccccc3N12 (centres undefined)	-2.29% (inactive)	–
CCNC(=O)N1CCN(CCCC(c2ccc(F)cc2)c2ccc(F)cc2)CC1	-3.38% (inactive)	–
Cc1nnc(SCC2=C(C(=O)O)N3C(=O)[C@@H](NC(=O)Cn4cnnn4)[C@H]3SC2)s1	-2.45% (inactive)	–
CN(C(=O)CCCOc1ccc2[nH]c(=O)ccc2c1)C1CCCCC1	-24.3% (inactive)	–
CCc1cccc(N(C)C(N)=Nc2cccc3ccccc23)c1	-9.35% (inactive)	–
COCCOC(=O)C1=C(C)NC(C)=C(C(=O)OC(C)C)C1c1cccc([N+](=O)[O-])c1 (centres undefined)	-6.33% (inactive)	–
Cc1nc2ccccn2c(=O)c1CCN1CCC(C(=O)c2ccc(F)cc2)CC1	-5.4% (inactive)	–

Reference: PubChem BioAssay (NCATS)
